# Laboratory results from PubChem BioAssay (Tox21).
# Records with an inconclusive call do not appear. Entries that show only a call come without a potency. Unmarked numbers belong to inactive results. Calls of active or inactive are those of the source. Unless noted, calls follow the shape of the dose curve; as a rule, active = well fitted curve in the direction sought with a large enough effect in the repeat runs; inconclusive = weak or mixed curves; inactive = no such curve, though single readings can be large; an effect the other way counts as inactive or inconclusive.
# What was measured:
# [1] = qHTS assay to identify small molecule agonists of the peroxisome proliferator-activated receptor delta (PPARd) signaling pathway - cell viability counter screen (AID 743211); also: nearly all actives have a fitted effect of over 55% in size
# Method in brief: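 Following 5 h plating at 37 C and 5% CO2, PPARd UAS-bla HEK293H cells took up test compounds for 17 h. Viability was quantified by luminescence 30 min after CellTiter-Glo addition at room temperature.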
# [2] = molecular target: Peroxisome proliferator-activated receptor delta (Homo sapiens) (UniProt Q03181); test: qHTS assay to identify small molecule agonists of the peroxisome proliferator-activated receptor delta (PPARd) signaling pathway (AID 743212; calls by dose curve;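 also: HEK293H cells with PPARd UAS beta-lactamase reporter GeneBLAzer system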)
# Sequence of Peroxisome proliferator-activated receptor delta (Homo sapiens) (Q03181 whole entry, looked up): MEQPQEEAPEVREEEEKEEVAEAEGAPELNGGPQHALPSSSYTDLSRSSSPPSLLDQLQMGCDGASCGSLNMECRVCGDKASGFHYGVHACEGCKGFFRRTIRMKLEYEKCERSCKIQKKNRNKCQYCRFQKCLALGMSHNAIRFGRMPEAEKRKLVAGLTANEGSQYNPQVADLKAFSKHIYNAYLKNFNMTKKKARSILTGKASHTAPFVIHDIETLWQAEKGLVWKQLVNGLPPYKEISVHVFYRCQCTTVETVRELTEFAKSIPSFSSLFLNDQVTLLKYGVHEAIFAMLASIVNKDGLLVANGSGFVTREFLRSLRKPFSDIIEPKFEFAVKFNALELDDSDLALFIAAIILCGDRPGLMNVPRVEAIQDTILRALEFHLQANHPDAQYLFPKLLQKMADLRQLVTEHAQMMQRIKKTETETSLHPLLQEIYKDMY
# Method in brief: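 Beta-lactamase reporter readout: a ratiometric FRET signal from the LiveBLAzer substrate after 2 h at room temperature. Compound exposure at 37 °C in PPARδ-bla HEK293H cells driven by an upstream activator sequence.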
# [3] = qHTS assay to identify small molecule antagonists of the peroxisome proliferator-activated receptor delta (PPARd) signaling pathway - cell viability counter screen (AID 743213); also: nearly all actives have a fitted effect of over 50% in size
# Method in brief: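 Same-well viability: cells pre-incubated 5 h, dosed with compound plus 300 nM L165041, kept 17 h at 37 C, FRET substrate 2 h RT, then CellTiter-Glo 30 min RT and luminescence.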
# [4] = molecular target: Peroxisome proliferator-activated receptor delta (Homo sapiens) (UniProt Q03181); test: qHTS assay to identify small molecule antagonists of the peroxisome proliferator-activated receptor delta (PPARd) signaling pathway (AID 743215; active = well fitted inhibition curve with a large enough effect in the signal ratio in the repeat runs, not every such curve was filed as active; the % refers to the signal ratio;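 also: cells stimulated with agonist L165041 at 300 nM final during compound exposure; series mostly up to about 62 µM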)
# Method in brief: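 Here, a reporter line (HEK293H, beta-lactamase under a UAS) measures PPARd signaling. Compounds are tested against agonist L165041 at 300 nM final concentration over 17 h at 37 C, with fluorescence read after substrate.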
# [5] = qHTS assay to identify small molecule agonists of the farnesoid-X-receptor (FXR) signaling pathway - cell viability counter screen (AID 743218); also: nearly all actives have a fitted effect of over 45% in size
# Method in brief: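 Quantitative HTS counter screen measuring ATP-based viability via CellTiter-Glo luminescence in HEK 293T cells carrying a UAS-driven beta-lactamase reporter, after 16 h compound exposure at 37 C.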
# [6] = qHTS assay to identify small molecule antagonists of the farnesoid-X-receptor (FXR) signaling pathway - cell viability counter screen (AID 743221; active = well fitted cell-killing curve with a large enough effect in the repeat runs, not every such curve was filed as active; also: nearly all actives have a fitted effect of over 50% in size)
# Method in brief: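 Compound effects on cell number were measured as CellTiter-Glo luminescence in HEK 293T cells expressing FXR-UAS-bla, after 16 h at 37 C with 50 uM CDCA (final).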
# [7] = molecular target: Vitamin D3 receptor (Homo sapiens) (UniProt P11473); test: qHTS assay to identify small molecule agonists of the vitamin D receptor (VDR) signaling pathway (AID 743222; calls by dose curve)
# Sequence of Vitamin D3 receptor (Homo sapiens) (P11473 whole entry, looked up): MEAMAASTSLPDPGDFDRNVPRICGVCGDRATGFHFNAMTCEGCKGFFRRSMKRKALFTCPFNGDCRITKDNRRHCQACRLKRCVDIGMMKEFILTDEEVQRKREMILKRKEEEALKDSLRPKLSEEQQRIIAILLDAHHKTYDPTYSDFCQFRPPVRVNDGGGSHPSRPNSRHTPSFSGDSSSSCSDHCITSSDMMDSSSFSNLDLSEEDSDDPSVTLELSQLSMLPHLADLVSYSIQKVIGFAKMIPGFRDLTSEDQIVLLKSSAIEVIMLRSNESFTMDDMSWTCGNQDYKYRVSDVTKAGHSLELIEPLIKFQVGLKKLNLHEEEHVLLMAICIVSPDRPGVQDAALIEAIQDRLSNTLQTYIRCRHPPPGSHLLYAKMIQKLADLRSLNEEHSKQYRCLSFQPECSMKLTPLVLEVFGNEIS
# Method in brief: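 Tox21 cell reporter format: VDR-bla line, 16 h compound exposure in 5% CO2 at 37C, then fluorescence intensity after 2 h with LiveBLAzer B/G FRET substrate.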
# [8] = molecular target: Vitamin D3 receptor (Homo sapiens) (UniProt P11473); test: qHTS assay to identify small molecule antagonists of the vitamin D receptor (VDR) signaling pathway (AID 743223; active = well fitted inhibition curve with a large enough effect in the signal ratio in the repeat runs, not every such curve was filed as active; the % refers to the signal ratio)
# Method in brief: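 Beta-lactamase activity in VDR-bla cells is measured by FRET substrate fluorescence (2 h, room temperature) after cells spend 16 h at 37C with test compound and 3 nM final 1alpha,25-dihydroxyvitamin D3.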
# [9] = qHTS assay to identify small molecule agonists of the vitamin D receptor (VDR) signaling pathway - cell viability counter screen (AID 743224); also: series mostly up to about 63 µM; nearly all actives have a fitted effect of over 50% in size
# Method in brief: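 CellTiter-Glo viability readout on VDR-bla cells, measured after 16 h of compound treatment at 37C in the same wells.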
# [10] = qHTS assay to identify small molecule antagonists of the vitamin D receptor (VDR) signaling pathway - cell viability counter screen (AID 743225); also: nearly all actives have a fitted effect of over 50% in size
# Method in brief: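 In this counter screen, VDR-bla HEK 293T cells receive test compound plus 3 nM final calcitriol for 16 h at 37C. Room-temperature steps of 2 h with the beta-lactamase substrate, then 30 min with CellTiter-Glo, precede the luminescence read.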
# [11] = qHTS assay to identify small molecule agonists of the NFkB signaling pathway (AID 1159509; active = well fitted curve in the direction sought with a large enough effect in the signal ratio in the repeat runs, not every such curve was filed as active; the % refers to the signal ratio; also: series mostly up to about 61 µM)
# Method in brief: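 Agonist activity was read as beta-lactamase-driven FRET change (460 and 530 nm emission, 405 nm excitation) following 1.5 hr substrate loading at room temperature. Beforehand, ME-180 NFkB-bla reporter cells were treated with compounds for 5 hr at 37 C.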
# [12] = qHTS assay to identify small molecule agonists of the NFkB signaling pathway - cell viability counter screen (AID 1159515; calls by dose curve; also: series mostly up to about 61 µM; nearly all actives have a fitted effect of over 55% in size)
# Method in brief: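 Tox21 library compounds were tested for cytotoxicity against NFkB-bla ME-180 cells during a 5 hr exposure at 37 C. CellTiter-Glo luminescence served as the viability read-out.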
# [13] = qHTS assay to identify small molecule agonists of the endoplasmic reticulum stress response signaling pathway (AID 1159516; active = well fitted activation curve with a large enough effect in the signal ratio in the repeat runs, not every such curve was filed as active; the % refers to the signal ratio)
# Method in brief: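 Fluorescence at 460 and 530 nm (405 nm excitation) reports beta-lactamase from an ER stress response element in HeLa cells treated 5 hr at 37 C.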
# [14] = qHTS assay to identify small molecule agonists of the endoplasmic reticulum stress response signaling pathway - cell viability counter screen (AID 1159517; calls by dose curve)
# Method in brief: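 ESRE-bla HeLa cells (1,500/well) were plated overnight at 37 C and exposed to compounds for 5 hr. After the 2 hr beta-lactamase substrate read, CellTiter-Glo went into the same wells, and luminescence was read after 30 min at room temperature.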
# [15] = qHTS assay to identify small molecule antagonists of the retinoid-related orphan receptor gamma (ROR-gamma) signaling pathway - cell viability counter screen (AID 1159520); also: nearly all actives have a fitted effect of over 50% in size; also: potency is read from the fitted curve at half-maximal effect
# Method in brief: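 Cytotoxicity was read from cellular ATP (CellTiter-Glo luminescence) after 16 hr at 37 C with 1 uM doxycycline induction. The inducer was added 2 hr after compound transfer to Tet-on ROR gamma CHO cells.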
# [16] = molecular target: Nuclear receptor ROR-gamma (Homo sapiens) (UniProt P51449); test: qHTS assay to identify small molecule antagonists of the retinoid-related orphan receptor gamma (ROR-gamma) signaling pathway (AID 1159521; also: nearly all actives have a fitted effect of over 50% in size; also: potency is read from the fitted curve at half-maximal effect)
# Method in brief: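 Screening format: cell-based luciferase reporter in CHO cells with doxycycline-inducible RORγ. Compound pre-exposure lasts 2 h, doxycycline is 1 uM final, induction runs 16 h at 37 C, and ONE-Glo luminescence is read.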
# [17] = qHTS assay to identify small molecule agonists of the AP-1 signaling pathway - cell viability counter screen (AID 1159525; calls by dose curve; also: nearly all actives have a fitted effect of over 55% in size)
# Method in brief: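 Intracellular ATP by Cell Titer Glo luminescence (30 min, RT) in the same ME-180 AP-1-bla wells after the 5 h compound exposure at 37 °C. Normalised to tetra n-octyl ammonium bromide and DMSO controls.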
# [18] = qHTS assay to identify small molecule agonists of the AP-1 signaling pathway (AID 1159526; calls by dose curve)
# [19] = molecular target: Bile acid receptor (Homo sapiens) (UniProt Q96RI1); test: qHTS assay to identify small molecule antagonists of the farnesoid-X-receptor (FXR) signaling pathway (AID 743217; active = well fitted inhibition curve with a large enough effect in the signal ratio in the repeat runs, not every such curve was filed as active; the % refers to the signal ratio)
# Sequence of Bile acid receptor (Homo sapiens) (Q96RI1 whole entry, looked up): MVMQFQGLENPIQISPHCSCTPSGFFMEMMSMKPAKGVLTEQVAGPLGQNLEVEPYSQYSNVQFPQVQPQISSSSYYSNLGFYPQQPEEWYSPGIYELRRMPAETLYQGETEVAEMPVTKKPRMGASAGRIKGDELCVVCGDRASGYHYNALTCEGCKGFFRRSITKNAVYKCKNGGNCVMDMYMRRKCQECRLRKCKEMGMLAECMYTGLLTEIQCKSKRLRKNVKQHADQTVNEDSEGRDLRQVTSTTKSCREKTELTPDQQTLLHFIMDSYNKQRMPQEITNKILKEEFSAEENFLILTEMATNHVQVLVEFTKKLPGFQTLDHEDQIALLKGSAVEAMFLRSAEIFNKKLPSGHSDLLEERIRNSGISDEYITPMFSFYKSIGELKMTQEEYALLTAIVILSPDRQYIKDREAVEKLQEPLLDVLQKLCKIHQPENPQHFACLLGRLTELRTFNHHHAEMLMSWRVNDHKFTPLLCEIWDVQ
# Method in brief: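 Test compounds are pin-transferred onto FXR-bla HEK 293T cells, then chenodeoxycholic acid is added at 50 uM final. After 16 h at 37 °C, LiveBLAzer B/G substrate is applied for 2 h at room temperature and fluorescence read.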
# [20] = molecular target: Bile acid receptor (Homo sapiens) (UniProt Q96RI1); test: qHTS assay to identify small molecule agonists of the farnesoid-X-receptor (FXR) signaling pathway (AID 743220; active = well fitted activation curve with a large enough effect in the signal ratio in the repeat runs, not every such curve was filed as active; the % refers to the signal ratio)
# Method in brief: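 FXR-UAS-bla HEK 293T cells carrying a UAS-driven beta-lactamase reporter were plated for 5 h at 37C/5% CO2, then exposed to DMSO-dissolved Tox21 10K compounds for 16 h at 37C. A LiveBLAzer B/G FRET substrate was loaded for 2 h at room temperature before fluorescence reading.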
Compound,Potency [1],outcome [2],Potency [3],outcome [4],outcome [5],Potency [6],outcome [7],outcome [8],outcome [9],outcome [10],outcome [11],outcome [12],outcome [13],outcome [14],Potency [15],Potency [16],outcome [17],Potency [18],outcome [19],outcome [20]
CCCc1ccc(N)cc1,inactive,inactive,inactive,inactive,inactive,inactive,inactive,inactive,inactive,inactive,inactive,inactive,inactive,inactive,inactive,inactive,inactive,inactive,,
CC(C)c1cccc(C(C)C)c1N,inactive,inactive,inactive,inactive,inactive,inactive,inactive,inactive,inactive,inactive,inactive,inactive,inactive,inactive,inactive,inactive,inactive,inactive,,
OCCN1C[C@H](O)[C@@H](O)[C@H](O)[C@H]1CO,inactive,inactive,inactive,inactive,inactive,inactive,,,inactive,inactive,inactive,inactive,inactive,inactive,inactive,inactive,inactive,inactive,inactive,inactive
CC(=O)N[C@@H](CCC(N)=O)C(=O)O,inactive,inactive,inactive,inactive,,inactive,inactive,inactive,inactive,,inactive,inactive,inactive,inactive,inactive,inactive,inactive,inactive,inactive,
CCC(C)(C)C1CCC(OC)CC1 (configuration not stated),inactive,inactive,inactive,inactive,inactive,inactive,inactive,inactive,inactive,inactive,inactive,inactive,inactive,inactive,48.6 µM (active),inactive,inactive,inactive,inactive,
CC(=O)OC(C)(C)C,inactive,inactive,inactive,inactive,inactive,inactive,,,inactive,inactive,inactive,inactive,inactive,inactive,inactive,inactive,inactive,inactive,,
NS(=O)(=O)c1cc(C2(O)NC(=O)c3ccccc32)ccc1Cl (configuration not stated),inactive,inactive,inactive,,,inactive,inactive,inactive,inactive,inactive,inactive,inactive,inactive,inactive,inactive,inactive,inactive,inactive,inactive,inactive
CCC(=O)Nc1cccc(N)c1,inactive,inactive,inactive,inactive,,inactive,inactive,inactive,inactive,inactive,inactive,inactive,inactive,inactive,inactive,inactive,inactive,inactive,,
CCC(=O)/C=C/c1ccc(OC)cc1,inactive,inactive,inactive,,inactive,,inactive,inactive,inactive,inactive,inactive,inactive,inactive,inactive,inactive,inactive,inactive,inactive,inactive,inactive
CCCCCOC(=O)Nc1nc(=O)n([C@@H]2O[C@H](C)[C@@H](O)[C@H]2O)cc1F,inactive,inactive,inactive,,inactive,inactive,inactive,inactive,inactive,inactive,inactive,inactive,inactive,inactive,inactive,11.9 µM (active),inactive,inactive,,
CC(=O)CCc1ccc(O)cc1,inactive,inactive,inactive,inactive,inactive,inactive,inactive,,inactive,inactive,inactive,inactive,inactive,inactive,inactive,inactive,inactive,inactive,,
C=C[Si](OC)(OC)OC,inactive,inactive,inactive,inactive,,inactive,inactive,inactive,inactive,inactive,inactive,inactive,inactive,inactive,inactive,inactive,inactive,inactive,,
COc1ccc(NC(C)=O)cc1,inactive,inactive,inactive,inactive,,inactive,inactive,inactive,inactive,inactive,inactive,inactive,inactive,inactive,inactive,inactive,inactive,inactive,,
CCCCCCCCN(C)CCCCCCCC,inactive,inactive,inactive,,inactive,inactive,inactive,inactive,inactive,inactive,inactive,inactive,inactive,inactive,inactive,inactive,inactive,inactive,,
Cc1ccc(Nc2ccc(O)c3c2C(=O)c2ccccc2C3=O)cc1,inactive,inactive,inactive,,inactive,inactive,inactive,inactive,inactive,inactive,inactive,inactive,inactive,inactive,inactive,inactive,inactive,inactive,inactive,inactive
CCN(CC)S(=O)(=O)c1ccc(C(=O)O)cc1,inactive,inactive,inactive,inactive,inactive,inactive,inactive,,inactive,inactive,inactive,inactive,inactive,inactive,inactive,inactive,inactive,inactive,,
CCCCCCCCCCCCCCCCCC(=O)OCCCCCCCCCCCCCC(C)C,inactive,inactive,inactive,inactive,,inactive,inactive,inactive,inactive,inactive,inactive,inactive,inactive,inactive,inactive,inactive,inactive,inactive,,
